Assay results reported in PubChem BioAssay AID1159580 (chemical genetic matrix, 2015).
Hit rate of the full screen: of about 5,500 compounds, about 2,000 (36%) were called active. Not shown: some 18% with an inconclusive outcome. Rule as the data show it: active = normalized growth mostly below about 0.91 (no sharp cut-off); inconclusive = no clear call, values can overlap the other calls; inactive = mostly above about 0.92. This is one part of the list.

Assay: chemical genetic growth profiling, strain panel (AID 1159580);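 also: tested at 20 µM; growth read once vehicle control cultures reached saturation at 30 °C; 1 = growth at the plate median or of vehicle wells; lower values mean less growth of the strain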
Conditions: growth OD

Measured: normalized growth

C[C@H](COc1ccccc1)N[C@H](C)[C@H](O)c1ccc(O)cc1
inactive: S. cerevisiae deletion strains, locus YJR043C, strain POL32, hits give low values 1.04 | S. cerevisiae deletion strains, locus YJR066W, strain TOR1, hits give low values 0.946 | S. cerevisiae deletion strains, locus YKL009W, strain mrt4, hits give low values 0.99 | S. cerevisiae deletion strains, locus YKL068W, hits give low values 0.989 | S. cerevisiae deletion strains, locus YKL085W, strain MDH1 (second series), hits give low values 0.977 | S. cerevisiae deletion strains, locus YKL085W, strain MDH1, hits give low values 0.977 | S. cerevisiae deletion strains, locus YKL160W, strain elf1, hits give low values 0.983 | S. cerevisiae deletion strains, locus YKL190W, strain CNB1, hits give low values 1 | S. cerevisiae deletion strains, locus YKR001C, strain vps1, hits give low values 1.01 | S. cerevisiae deletion strains, locus YKR026C, strain gcn3, hits give low values 0.993 | S. cerevisiae deletion strains, locus YKR091W, strain srl3, hits give low values 0.995 | S. cerevisiae deletion strains, locus YLL001W, strain dnm1, hits give low values 0.966 | S. cerevisiae deletion strains, locus YLL026W, hits give low values 1.01 | S. cerevisiae deletion strains, locus YLL041C, strain sdh2, hits give low values 0.993 | S. cerevisiae deletion strains, locus YLR027C, strain aat2, hits give low values 1.01 | S. cerevisiae deletion strains, locus YLR039C, strain RIC1, hits give low values 0.898 | S. cerevisiae deletion strains, locus YLR058C, strain SHM2, hits give low values 0.987 | S. cerevisiae deletion strains, locus YLR102C, strain apc9, hits give low values 0.99 | S. cerevisiae deletion strains, locus YLR113W, strain HOG1, hits give low values 0.962 | S. cerevisiae deletion strains, locus YLR221C, strain rsa3, hits give low values 0.974 | S. cerevisiae deletion strains, locus YLR258W, strain gsy2, hits give low values 0.997 | S. cerevisiae deletion strains, locus YLR262C, strain YPT6 (second series), hits give low values 0.929 | S. cerevisiae deletion strains, locus YLR262C, strain YPT6, hits give low values 1.04 | S. cerevisiae deletion strains, locus YLR268W, strain sec22, hits give low values 0.999 | S. cerevisiae deletion strains, locus YLR320W, strain mms22, hits give low values 0.97 | S. cerevisiae deletion strains, locus YLR330W, strain CHS5, hits give low values 0.988 | S. cerevisiae deletion strains, locus YLR342W, strain FKS1 (second series), hits give low values 1.01 | S. cerevisiae deletion strains, locus YLR342W, strain FKS1, hits give low values 0.997 | S. cerevisiae deletion strains, locus YLR357W, strain rsc2, hits give low values 0.95 | S. cerevisiae deletion strains, locus YLR370C, strain arc18, hits give low values 0.994 | S. cerevisiae deletion strains, locus YLR371W, strain rom2, hits give low values 0.98 | S. cerevisiae deletion strains, locus YLR384C, strain iki3, hits give low values 1 | S. cerevisiae deletion strains, locus YLR418C, strain cdc73, hits give low values 1.01 | S. cerevisiae deletion strains, locus YML016C, strain PPZ1, hits give low values 0.986 | S. cerevisiae deletion strains, locus YML032C, strain rad52, hits give low values 0.999 | S. cerevisiae deletion strains, locus YML120C, strain ndi1, hits give low values 0.985 | S. cerevisiae deletion strains, locus YML124C, strain tub3, hits give low values 0.983 | S. cerevisiae deletion strains, locus YMR058W, strain fet3, hits give low values 0.988 | S. cerevisiae deletion strains, locus YMR078C, strain ctf18, hits give low values 0.985 | S. cerevisiae deletion strains, locus YMR125W, strain sto1, hits give low values 0.984 | S. cerevisiae deletion strains, locus YMR129W, hits give low values 0.99 | S. cerevisiae deletion strains, locus YMR205C, strain PFK2, hits give low values 0.974 | S. cerevisiae deletion strains, locus YMR223W, strain ubp8, hits give low values 0.96 | S. cerevisiae deletion strains, locus YMR231W, strain pep5, hits give low values 1 | S. cerevisiae deletion strains, locus YMR307W, strain GAS1, hits give low values 1.05 | S. cerevisiae deletion strains, locus YNL067W, strain RPL9B, hits give low values 1 | S. cerevisiae deletion strains, locus YNL071W, strain lat1, hits give low values 1.01 | S. cerevisiae deletion strains, locus YNL128W, strain TEP1, hits give low values 0.979 | S. cerevisiae deletion strains, locus YNL183C, strain NPR1, hits give low values 0.95 | S. cerevisiae deletion strains, locus YNL209W, strain ssb2, hits give low values 0.994 | S. cerevisiae deletion strains, locus YNL233W, strain BNI4, hits give low values 0.979 | S. cerevisiae deletion strains, locus YNL248C, strain rpa49, hits give low values 0.985 | S. cerevisiae deletion strains, locus YNL250W, strain rad50, hits give low values 0.977 | S. cerevisiae deletion strains, locus YNL271C, strain bni1, hits give low values 0.993 | S. cerevisiae deletion strains, locus YNL298W, strain CLA4, hits give low values 0.989 | S. cerevisiae deletion strains, locus YNL307C, strain MCK1, hits give low values 0.988 | S. cerevisiae deletion strains, locus YNL322C, strain KRE1 (second series), hits give low values 0.998 | S. cerevisiae deletion strains, locus YNR049C, strain mso1, hits give low values 0.991 | S. cerevisiae deletion strains, locus YNR052C, strain pop2, hits give low values 0.987 | S. cerevisiae deletion strains, locus YOL012C, strain htz1 1.14 | S. cerevisiae deletion strains, locus YOL147C, strain pex11, hits give low values 0.99 | S. cerevisiae deletion strains, locus YOR001W, strain rrp6, hits give low values 1.01 | S. cerevisiae deletion strains, locus YOR061W, strain CKA2, hits give low values 0.994 | S. cerevisiae deletion strains, locus YOR069W, strain VPS5, hits give low values 0.98 | S. cerevisiae deletion strains, locus YOR070C, strain gyp1, hits give low values 0.993 | S. cerevisiae deletion strains, locus YOR080W, strain dia2, hits give low values 1 | S. cerevisiae deletion strains, locus YOR083W, strain WHI5, hits give low values 0.987 | S. cerevisiae deletion strains, locus YOR106W, strain vam3, hits give low values 0.979 | S. cerevisiae deletion strains, locus YOR136W, strain idh2, hits give low values 0.999 | S. cerevisiae deletion strains, locus YOR144C, strain elg1, hits give low values 0.999 | S. cerevisiae deletion strains, locus YOR184W, strain ser1, hits give low values 1 | S. cerevisiae deletion strains, locus YOR231W, strain MKK1, hits give low values 0.948 | S. cerevisiae deletion strains, locus YOR265W, strain rbl2, hits give low values 1.01 | S. cerevisiae deletion strains, locus YOR270C, strain vph1, hits give low values 0.978 | S. cerevisiae deletion strains, locus YOR290C, strain snf2, hits give low values 0.938 | S. cerevisiae deletion strains, locus YOR316C, strain cot1, hits give low values 0.986 | S. cerevisiae deletion strains, locus YPL051W, strain arl3, hits give low values 0.982 | S. cerevisiae deletion strains, locus YPL055C, strain LGE1, hits give low values 0.965 | S. cerevisiae deletion strains, locus YPL078C, strain atp4, hits give low values 0.993 | S. cerevisiae deletion strains, locus YPL106C, strain sse1, hits give low values 0.948 | S. cerevisiae deletion strains, locus YPL240C, strain hsp82, hits give low values 1.01 | S. cerevisiae deletion strains, locus YPL256C, strain CLN2, hits give low values 0.926 | S. cerevisiae deletion strains, locus YPR119W, strain clb2, hits give low values 0.99 | S. cerevisiae deletion strains, locus YPR141C, strain kar3, hits give low values 0.975 | S. cerevisiae deletion strains, locus YPR163C, strain tif3, hits give low values 0.989 | S. cerevisiae deletion strains, locus YPR167C, strain met16, hits give low values 0.993 | S. cerevisiae deletion strains, strain wtn01, hits give low values 0.986 | S. cerevisiae strains, strain wild type, hits give low values 0.993
